# From PubChem BioAssay (NCATS)
# Results filed as inconclusive are left out. Entries that show only a call come without a potency. Active and inactive are the calls of the source. Calls come from the whole dose curve; as a rule, active = well fitted inhibition curve with a large enough effect; inconclusive = small, poorly fitted or top-dose-only effect; inactive = flat fitted curve, though single readings scatter.
# Columns and labels:
# Test in all cases: qHTS profiling for inhibitors of Plasmodium falciparum proliferation (AID 504749); note: nearly all actives have a fitted effect of over 60% in size
# Conditions in all cases: P. falciparum in erythrocytes, SYBR Green DNA, 72 h; series mostly up to 28.7 µM
# DIV14 = test system: DIV14
# Summary of the method: (§1)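 Fluorescence of SYBR Green-bound parasite DNA, read at 485/535 nm, served as the growth measure. Infected erythrocytes were cultured with compound 72 h; artemisinin (0.29 uM) and DMSO wells defined the normalization range.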
# DIV17 = test system: DIV17
# Summary of the method: as §1
# DIV30 = test system: DIV30
# Summary of the method: as §1
# Dd2 = test system: Dd2
# Summary of the method: as §1
# ECU = test system: ECU
# Summary of the method: as §1
# FAB9 = test system: FAB9
# Summary of the method: as §1
# GB4 = test system: GB4
# Summary of the method: as §1
# HB3 = test system: HB3
# Summary of the method: as §1
# ICS = test system: ICS
# Summary of the method: as §1
# JCK = test system: JCK
# Summary of the method: as §1
# N140 = test system: N140
# Summary of the method: as §1
# P93_24 = test system: P93_24
# Summary of the method: as §1
# P94_40 = test system: P94_40
# Summary of the method: as §1
# PAD = test system: PAD
# Summary of the method: as §1
# PC15 = test system: PC15
# Summary of the method: as §1
# PC26 = test system: PC26
# Summary of the method: as §1
# PC49 = test system: PC49
# Summary of the method: as §1
# SC27B = test system: SC27B
# Summary of the method: as §1
# TAB109 = test system: TAB109
# Summary of the method: as §1
# TAB113 = test system: TAB113
# Summary of the method: as §1
# Potency is the fitted concentration of half-maximal effect.
SMILES,Potency (DIV14),Potency (DIV17),Potency (DIV30),Potency (Dd2),Potency (ECU),Potency (FAB9),Potency (GB4),Potency (HB3),Potency (ICS),Potency (JCK),Potency (N140),Potency (P93_24),Potency (P94_40),Potency (PAD),Potency (PC15),Potency (PC26),Potency (PC49),Potency (SC27B),Potency (TAB109),Potency (TAB113)
CC1OC(C)OC(C)O1 (stereo not drawn),inactive,inactive,inactive,inactive,inactive,inactive,inactive,inactive,inactive,inactive,inactive,inactive,inactive,inactive,inactive,inactive,inactive,inactive,inactive,inactive
Oc1cccc2cccnc12,inactive,inactive,inactive,inactive,inactive,inactive,inactive,inactive,inactive,inactive,inactive,inactive,inactive,inactive,inactive,inactive,inactive,inactive,inactive,inactive
CCOP(=S)(OCC)Oc1cc(C)nc(C(C)C)n1,inactive,inactive,inactive,inactive,inactive,inactive,inactive,inactive,inactive,inactive,inactive,inactive,inactive,inactive,inactive,inactive,inactive,inactive,inactive,inactive
CN1CCN(C(=O)O[C@H]2c3nccnc3C(=O)N2c2ccc(Cl)cn2)CC1,inactive,inactive,inactive,inactive,inactive,inactive,inactive,inactive,inactive,inactive,inactive,inactive,inactive,inactive,inactive,inactive,,inactive,inactive,inactive
CN(C)CCc1ccc(O)cc1,inactive,inactive,inactive,inactive,inactive,inactive,inactive,inactive,inactive,inactive,inactive,inactive,inactive,inactive,inactive,inactive,inactive,inactive,inactive,inactive
CN1C[C@H](CNC(=O)OCc2ccccc2)C[C@@H]2c3cccc4c3c(cn4C)C[C@H]21,8.49 µM (active),15.1 µM (active),15.1 µM (active),7.94 µM (active),11.2 µM (active),inactive,8.49 µM (active),,7.08 µM (active),inactive,12.6 µM (active),5.01 µM (active),6.31 µM (active),,,13.5 µM (active),inactive,,5.62 µM (active),12.6 µM (active)
Oc1cc(Cl)ccc1Oc1ccc(Cl)cc1Cl,3.01 µM (active),6.01 µM (active),6.75 µM (active),11.2 µM (active),6.31 µM (active),11.2 µM (active),4.78 µM (active),8.91 µM (active),1.58 µM (active),11.2 µM (active),3.16 µM (active),6.31 µM (active),4.47 µM (active),5.01 µM (active),7.08 µM (active),7.57 µM (active),12.6 µM (active),4.47 µM (active),10 µM (active),4.47 µM (active)
CC(=O)[C@H]1CC[C@H]2[C@@H]3CC[C@H]4C[C@H](O)CC[C@]4(C)[C@H]3C(=O)C[C@]12C,inactive,inactive,inactive,inactive,inactive,inactive,inactive,inactive,inactive,inactive,inactive,inactive,inactive,inactive,inactive,inactive,inactive,inactive,inactive,inactive
CC[C@@H](CO)NC(=O)[C@@H]1C=C2c3cccc4[nH]cc(c34)C[C@H]2N(C)C1,inactive,inactive,inactive,inactive,inactive,inactive,inactive,inactive,inactive,inactive,inactive,inactive,inactive,inactive,inactive,inactive,inactive,inactive,inactive,inactive
C=C1CC[C@@]2(O)[C@H]3Cc4ccc(O)c5c4[C@@]2(CCN3CC2CC2)[C@H]1O5,,inactive,inactive,,inactive,inactive,,inactive,inactive,inactive,inactive,inactive,inactive,inactive,inactive,inactive,inactive,inactive,inactive,inactive
CC(C)(C)NCC(O)c1cc(Cl)c(N)c(Cl)c1 (stereo not drawn),12 µM (active),8.49 µM (active),,12.6 µM (active),,inactive,7.57 µM (active),inactive,11.2 µM (active),,8.91 µM (active),,7.94 µM (active),7.94 µM (active),,,,,,
CC(C)NCC(O)c1ccccc1Cl (stereo not drawn),6.75 µM (active),6.75 µM (active),,11.2 µM (active),7.94 µM (active),inactive,8.49 µM (active),,4.47 µM (active),,7.08 µM (active),12.6 µM (active),3.98 µM (active),7.94 µM (active),11.2 µM (active),,,10 µM (active),4.47 µM (active),12.6 µM (active)
CCN(CC)CCN1C(=O)CN=C(c2ccccc2F)c2cc(Cl)ccc21,,inactive,inactive,,inactive,inactive,,inactive,,inactive,inactive,,,inactive,inactive,inactive,inactive,inactive,,inactive
CCCN1CCC[C@@H]2Cc3[nH]ncc3C[C@H]21,inactive,inactive,inactive,,,,inactive,,,,,,,,,inactive,,,,
CCC(COC(=O)c1cc(OC)c(OC)c(OC)c1)(c1ccccc1)N(C)C (stereo not drawn),inactive,inactive,inactive,inactive,inactive,inactive,,inactive,inactive,inactive,inactive,inactive,,inactive,inactive,inactive,inactive,inactive,inactive,inactive
CC(C)(C)CC(C)(C)c1ccc(O)cc1,,,inactive,,,inactive,,,,inactive,inactive,inactive,,inactive,inactive,inactive,,inactive,inactive,inactive

SMILES,Potency (DIV14),Potency (DIV17),Potency (DIV30),Potency (Dd2),Potency (ECU),Potency (FAB9),Potency (GB4),Potency (HB3),Potency (ICS),Potency (JCK),Potency (N140),Potency (P93_24),Potency (P94_40),Potency (PAD),Potency (PC15),Potency (PC26),Potency (PC49),Potency (SC27B),Potency (TAB109),Potency (TAB113)
c1ccc2c(c1)Nc1ccccc1S2,6.75 µM (active),7.57 µM (active),,inactive,,inactive,3.79 µM (active),,12.6 µM (active),inactive,inactive,,,,,,inactive,inactive,,inactive
C=C(C)[C@H]1Cc2c(ccc3c2O[C@@H]2COc4cc(OC)c(OC)cc4[C@@H]2C3=O)O1,,,,inactive,inactive,inactive,,inactive,11.2 µM (active),inactive,inactive,inactive,,inactive,inactive,inactive,inactive,inactive,inactive,inactive
CC(C)(N)Cc1ccc(Cl)cc1,,inactive,inactive,,inactive,inactive,8.49 µM (active),inactive,inactive,,,inactive,inactive,inactive,inactive,,inactive,inactive,inactive,inactive
O=[N+]([O-])c1cc([As](=O)(O)O)ccc1O,,,5.73 µM (active),3.55 µM (active),3.16 µM (active),3.55 µM (active),4.55 µM (active),3.16 µM (active),3.16 µM (active),,3.55 µM (active),,,,,,,3.55 µM (active),3.16 µM (active),3.16 µM (active)
COc1ccc(C(=O)c2c(C)n(CCN3CCOCC3)c3ccccc23)cc1,,,inactive,inactive,inactive,inactive,,inactive,,inactive,inactive,inactive,,inactive,inactive,,inactive,inactive,inactive,inactive
Fc1ccc(C(OCCN2CCN(CCCc3ccccc3)CC2)c2ccc(F)cc2)cc1,10.7 µM (active),10.7 µM (active),,,10 µM (active),,15.1 µM (active),8.91 µM (active),3.55 µM (active),11.2 µM (active),5.01 µM (active),4.47 µM (active),7.94 µM (active),8.91 µM (active),11.2 µM (active),12 µM (active),8.91 µM (active),8.91 µM (active),7.94 µM (active),8.91 µM (active)
CCC1(C2=NCCN2)Cc2ccccc2O1 (stereo not drawn),,,,10 µM (active),inactive,inactive,8.49 µM (active),inactive,inactive,inactive,12.6 µM (active),,12.6 µM (active),inactive,inactive,inactive,inactive,,,
c1ccc2c(c1)OCC(C1=NCCN1)O2 (stereo not drawn),,,inactive,inactive,inactive,inactive,,inactive,,inactive,inactive,inactive,inactive,inactive,inactive,inactive,,inactive,inactive,inactive
CC1NCCOC1c1ccccc1 (stereo not drawn),,inactive,inactive,inactive,inactive,inactive,,inactive,inactive,inactive,inactive,inactive,inactive,inactive,inactive,inactive,inactive,inactive,inactive,inactive
CCN(CC)CCOC(=O)C(O)(c1ccccc1)c1ccccc1,,inactive,inactive,inactive,inactive,inactive,inactive,inactive,inactive,inactive,inactive,inactive,inactive,inactive,inactive,inactive,inactive,inactive,inactive,inactive
NCCc1cc(O)c(O)cc1O,inactive,inactive,inactive,,inactive,inactive,inactive,inactive,inactive,inactive,inactive,inactive,inactive,inactive,inactive,inactive,inactive,inactive,,inactive
N#CC(C#N)=Cc1ccc(O)c(O)c1,inactive,,inactive,inactive,inactive,inactive,,inactive,inactive,inactive,inactive,inactive,inactive,inactive,inactive,inactive,inactive,inactive,,
COc1ccc(C(CN(C)C)C2(O)CCCCC2)cc1 (stereo not drawn),inactive,,inactive,,inactive,inactive,,inactive,inactive,inactive,,inactive,inactive,inactive,inactive,,inactive,inactive,inactive,inactive
O=c1[nH]c2ccccc2n1CCCN1CCC(n2c(=O)[nH]c3cc(Cl)ccc32)CC1,5.36 µM (active),8.49 µM (active),7.57 µM (active),,7.94 µM (active),inactive,,10 µM (active),2.24 µM (active),,6.31 µM (active),5.01 µM (active),11.2 µM (active),4.47 µM (active),7.94 µM (active),6.75 µM (active),inactive,,5.01 µM (active),
CCOC(=O)C1(c2ccccc2)CCN(CCC(C#N)(c2ccccc2)c2ccccc2)CC1,4.78 µM (active),6.75 µM (active),6.75 µM (active),8.91 µM (active),3.98 µM (active),,3.38 µM (active),5.01 µM (active),2.24 µM (active),,3.55 µM (active),3.55 µM (active),3.16 µM (active),2.51 µM (active),12.6 µM (active),6.75 µM (active),,2.82 µM (active),3.16 µM (active),2.24 µM (active)
